Results filed as inconclusive are left out. The source made the active and inactive calls. Rule for the calls: active = hit-call score of the fitted dose curve at least 0.9, where 1 is the maximum; inconclusive = response in the unintended direction; inactive = score below 0.9. Where a SMILES comes first, the peptide text is derived from it. [ ]: non-standard residue; d: D form. pGlu = O=C1CC[C@@H](C(=O)O)N1; Thz = O=C(O)[C@@H]1CSCN1
Tests used:
[1] = TOX21_p53_BLA_p2_viability: Viability Assessment in the Tox21 HCT-116 p53 Agonism Beta-lactamase Assay, Phase 2 (AID 2283591);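 note: compound exposure lasted 16 h at 37 °C; actives lower the ATP signal meaning cytotoxicity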
Procedure, shortened: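 HCT-116 p53-bla cells (4000/well) rested 5 h at 37C, then received compounds in DMSO (217-fold dilution) for 16 h at 37C, 5% CO2. After the CCF4 read, CellTiter-Glo was added; ATP luminescence was read after 30 min at room temperature.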

[2] = target: Cellular tumor antigen p53 (Homo sapiens) (UniProt P04637); assay: TOX21_p53_BLA_p2_ratio: Tox21 HCT-116 p53 Agonism Beta-lactamase Assay, Ratio, Phase 2 (AID 2283592)
Procedure, shortened: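 HCT-116 cells with p53-responsive beta-lactamase reporter, 4000 cells/well, preincubated 5 h, then compound in DMSO (217-fold dilution) for 16 h at 37C. CCF4-AM substrate 2 h at room temperature; 460/530 nm emission ratio fitted upward versus DMSO.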

[3] = target: Cellular tumor antigen p53 (Homo sapiens) (UniProt P04637); assay: TOX21_p53_BLA_p3_ratio: Tox21 HCT-116 p53 Agonism Beta-lactamase Assay, Ratio, Phase 3 (AID 2283596)
Procedure, shortened: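 HCT116 p53-bla cells (4000/well) given compound in DMSO (217-fold dilution) after 5 h, incubated 16 h at 37C. CCF4-AM substrate 2 h at room temperature; 460/530 nm emission ratio, gain fitted against DMSO.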

[4] = TOX21_p53_BLA_p4_viability: Viability Assessment in the Tox21 HCT-116 p53 Agonism Beta-lactamase Assay, Phase 4 (AID 2283597);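 note: hits lower the luminescence signal meaning cytotoxicity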
Procedure, shortened: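 HCT-116 p53-bla cells, 4000/well, dosed after 5 h attachment and incubated 16 h at 37 °C, 5% CO2. Viability from CellTiter-Glo ATP luminescence after 30 min at room temperature, taken after the beta-lactamase read; loss of signal indicates cytotoxicity.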

[5] = target: Cellular tumor antigen p53 (Homo sapiens) (UniProt P04637); assay: TOX21_p53_BLA_p5_ratio: Tox21 HCT-116 p53 Agonism Beta-lactamase Assay, Ratio, Phase 5 (AID 2283599)
Procedure, shortened: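 HCT-116 cells carrying a p53-inducible beta-lactamase reporter were seeded at 4000 cells/well and dosed after 5 h with compound in DMSO (217-fold dilution). After 16 h at 37C, CCF4-AM substrate was added for 2 h, and the 460/530 nm emission ratio was scored as gain-of-signal versus DMSO.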

[6] = target: Cellular tumor antigen p53 (Homo sapiens) (UniProt P04637); assay: TOX21_p53_BLA_p4_ratio: Tox21 HCT-116 p53 Agonism Beta-lactamase Assay, Ratio, Phase 4 (AID 2283601)
Procedure, shortened: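 HCT116 cells carrying an inducible beta-lactamase reporter were plated at 4000 cells/well, rested 5 h, then exposed to compounds in DMSO (217-fold dilution) for 16 h at 37C. CCF4-AM substrate was loaded 2 h at room temperature; 460/530 nm emission ratio scored gain-of-signal versus DMSO.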

[7] = TOX21_p53_BLA_p5_viability: Viability Assessment in the Tox21 HCT-116 p53 Agonism Beta-lactamase Assay, Phase 5 (AID 2283600)
Procedure, shortened: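 HCT-116 p53 beta-lactamase reporter cells, 4000/well, were exposed to compound (pin transfer, 217-fold dilution) for 16 hours at 37C. Cellular ATP was read by CellTiter-Glo luminescence after 30 min at room temperature.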

Measured: AC50

Chain of Cellular tumor antigen p53 (Homo sapiens) (P04637 whole entry, looked up): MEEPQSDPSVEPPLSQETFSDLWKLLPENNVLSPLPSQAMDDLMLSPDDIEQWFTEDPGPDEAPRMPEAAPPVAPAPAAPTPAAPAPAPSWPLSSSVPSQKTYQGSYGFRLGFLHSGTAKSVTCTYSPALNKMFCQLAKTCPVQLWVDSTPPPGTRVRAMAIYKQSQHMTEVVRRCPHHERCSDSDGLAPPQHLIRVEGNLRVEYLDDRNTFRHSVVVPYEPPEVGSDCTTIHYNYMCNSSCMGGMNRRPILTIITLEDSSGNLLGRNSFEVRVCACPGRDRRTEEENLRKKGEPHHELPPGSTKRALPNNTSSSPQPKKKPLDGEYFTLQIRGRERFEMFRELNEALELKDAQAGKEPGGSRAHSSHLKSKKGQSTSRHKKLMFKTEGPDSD

N#C/C(=C1\SCC(c2ccccc2Cl)S1)n1ccnc1 (stereo not given)
inactive: [1] | [2] | [3] | [4] | [5] | [6]

CN[C@H](CC(C)C)C(=O)N[C@H]1C(=O)N[C@@H](CC(N)=O)C(=O)N[C@H]2C(=O)N[C@H]3C(=O)N[C@H](C(=O)N[C@H](C(=O)O)c4cc(O)cc(O)c4-c4cc3ccc4O)[C@H](O)c3ccc(c(Cl)c3)Oc3cc2cc(c3O[C@@H]2O[C@H](CO)[C@@H](O)[C@H](O)[C@H]2O[C@H]2C[C@](C)(N)[C@H](O)[C@H](C)O2)Oc2ccc(cc2Cl)[C@H]1O
inactive: [1] | [2] | [3] | [4] | [7] | [6]

CCOc1cc(OCC)c(C(C)=O)cc1OCC
inactive: [1] | [2] | [3] | [4] | [7]

O=C(O)c1ccc(OCCn2ccnc2)cc1
inactive: [1] | [2] | [3] | [4] | [7] | [6]

C[C@@H]1C[C@H]2O[C@@]3(O[C@@H]2C(C)(C)O)[C@H](O)[C@@]2(C)[C@@H]4CC[C@H]5C(C)(C)[C@@H](O[C@@H]6OC[C@@H](O)[C@H](O)[C@H]6O)CC[C@@]56C[C@@]46CC[C@]2(C)[C@@H]13
inactive: [1] | [2] | [3] | [4] | [5] | [6]

NC(=O)c1cc[n+](CC2=C(C(=O)O)N3C(=O)[C@@H](NC(=O)[C@@H](c4ccccc4)S(=O)(=O)[O-])[C@H]3SC2)cc1
inactive: [1] | [2] | [3] | [4] | [5] | [6]

O=NN(CCCl)C(=O)NCCCl
inactive: [1] | [2] | [3] | [4] | [5] | [6]

CNCCc1ccccn1
inactive: [1] | [2] | [3] | [4] | [7] | [6]

C=CCOc1ccc(CC(=O)O)cc1Cl
inactive: [1] | [2] | [3] | [4] | [7] | [6]

Cc1cccc(C)c1NC(=O)C(C)N (stereo not given)
inactive: [1] | [2] | [3] | [4] | [5] | [6]

NCC(O)CC(=O)O (stereo not given)
inactive: [1] | [2] | [3] | [4] | [5] | [6]

CCC(=O)c1c(O)cc(O)cc1O
inactive: [1] | [2] | [3] | [4] | [5] | [6]

Cc1ccccc1OCC1CO1 (stereo not given)
inactive: [1] | [2] | [3] | [4] | [7] | [6]

C[C@@H]1O[C@@H](OC[C@H]2O[C@@H](Oc3c(-c4ccc(OCCO)c(OCCO)c4)oc4cc(OCCO)cc(O)c4c3=O)[C@H](O)[C@@H](O)[C@@H]2O)[C@H](O)[C@H](O)[C@H]1O
inactive: [1] | [2] | [3] | [4] | [6]

CC(C)Cn1cnc2c(N)nc3ccccc3c21
inactive: [1] | [2] | [3] | [5] | [7]

O=C(O)c1ccccc1OP(=O)(O)O
inactive: [1] | [2] | [3] | [4] | [6]

Cc1c(NC(=O)c2cccnc2)c(=O)n(-c2ccccc2)n1C
inactive: [1] | [2] | [3] | [5] | [7]

CNC(=O)OCc1cccc(COC(=O)NC)n1
inactive: [1] | [2] | [3] | [5] | [7]

CCCCC(=O)O[C@H]1CC[C@H]2[C@@H]3CCc4cc(O)ccc4[C@H]3CC[C@]12C
inactive: [1] | [2] | [3] | [4] | [6]

Cc1cn[nH]c1
inactive: [1] | [2] | [3] | [5] | [7]

C[C@@H]1C[C@H]2[C@@H]3CCC4=CC(=O)C=C[C@]4(C)[C@@]3(F)[C@@H](O)C[C@]2(C)[C@@]1(O)C(=O)COC(=O)c1cccc(S(=O)(=O)O)c1
inactive: [1] | [2] | [3] | [5]

CCOC(=O)Cc1cccc(-c2cc(CCCCCCc3ccc(O[C@H]4O[C@H](COC(C)=O)[C@@H](OC(C)=O)[C@H](OC(C)=O)[C@@H]4OC(C)=O)c(-c4cccc(CC(=O)OCC)c4)c3)ccc2O[C@H]2O[C@H](COC(C)=O)[C@@H](OC(C)=O)[C@H](OC(C)=O)[C@@H]2OC(C)=O)c1
inactive: [1] | [2] | [3] | [4] | [6]

CC=CC(=O)CC
inactive: [1] | [2] | [3] | [5] | [7]

O=C1CC[C@@H](C(=O)N2CSC[C@H]2C(=O)O)N1 ([pGlu]-[Thz]-OH)
inactive: [1] | [2] | [3] | [5]

CCCN(CCC)CCc1cccc2c1CC(=O)N2
inactive: [1] | [2] | [3] | [5] | [7]

CC1CC(C)C(=O)C1=O (stereo not given)
inactive: [1] | [2] | [3] | [5]

H-RKDVY-OH
inactive: [1] | [2] | [3] | [5] | [7] | [6]

OCc1ccccc1O
inactive: [1] | [2] | [3] | [5] | [7]

COc1ccc(C(=O)c2ccc(OC)cc2O)c(O)c1
inactive: [1] | [2] | [3] | [4] | [6]

NC(CSCC(=O)O)C(=O)O (stereo not given)
inactive: [1] | [2] | [3] | [5] | [7]

NS(=O)(=O)c1cc(Cl)c(Cl)c(S(N)(=O)=O)c1
inactive: [1] | [2] | [3] | [5] | [7]

Oc1ccc(C2(c3ccc(O)cc3)CC3CC2C2CCCC32)cc1 (stereo not given)
inactive: [3]
active: [1] 64.1 µM | [2] 82.8 µM | [4] 55.4 µM | [6] 83.1 µM

Oc1cc(O)c2c(c1)O[C@H](c1ccc(O)c(O)c1)[C@H](O)C2
inactive: [1] | [2] | [3] | [5] | [7]

Reference: PubChem BioAssay (EPA / NIEHS)
